Assay outcomes from PubChem BioAssay.
The entries come from a sample that favours hits as a whole.
Tb PYK inh = qHTS of Trypanosoma Brucei Inhibitors. pyruvate kinase (Trypanosoma brucei), Q57TT1. TbPYK enzyme, Kinase-Glo Plus ATP luminescence, 45 min. Potency, µM (doses to about 76.8 µM), for the others: at the highest dose activity, negative = inhibition, most hits filed as inhibitors. 0.12% of 410,000 active. AID 624173, 2012; note: potency is the fitted concentration of half-maximal effect; % is set by controls: 0 for no effect and ±100 for the full control effect; nearly all actives have a fitted effect of over 50% in size
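T. brucei PYK with substrate was exposed to pin-transferred compounds across a concentration series, then started with 130 uM ADP (final). After 45 min at room temperature, Kinase-Glo Plus luminescence was read, normalized and curve-fitted.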
Shiga toxin inh = A qHTS for Small Molecule Inhibitors of Shiga Toxin | Vero cells, Shiga toxin protein synthesis inhibition reporter | inhibition, % at 38.7 µM | 9.2% of 290,000 active; in the data active = inhibition mostly above about 28%, no sharp cut-off; inactive = mostly below about 43%; note: 0% is about no effect
SARS PLP yeast = qHTS of Yeast-based Assay for SARS-CoV PLP; S. cerevisiae expressing SARS-CoV PLpro, growth rescue; Potency, µM (series often up to 32.9 µM), without a hit: at the highest dose activity, positive = growth rescue, hits mostly activators; 0.19% of 330,000 active; AID 485353, 2010; calls by dose curve; note: potency is the fitted concentration of half-maximal effect; 0% is about no effect; nearly all actives have a fitted effect of over 55% in size
NS1 function inh = qHTS Assay for Inhibitors of Influenza NS1 Protein Function | Potency, µM (doses to about 46.1 µM), for the others: top-dose activity, positive = more growth | 0.4% of 270,000 active; calls by dose curve; note: potency is the fitted concentration of half-maximal effect; actives are rising curves; nearly all actives have a fitted effect of over 50% in size
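A cell-based growth assay was used: compounds that relieve NS1-induced slow growth of budding yeast raise OD600. Assay medium was yeast nitrogen base with ammonium sulphate and -URA supplement, pH 6.0, with 2% galactose.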
CHX counter = Cycloheximide Counterscreen for Small Molecule Inhibitors of Shiga Toxin. max response, %. cell reporter, cycloheximide protein synthesis inhibition counterscreen. 12% of 300,000 active; in the data active = max response mostly above about 13%, no sharp cut-off; inactive = mostly below about 14%; note: read at 38.3 µM for the half of the compounds with a filed dose; 0% is about no effect
LmPK inh = qHTS Assay for Inhibitors of Leishmania Mexicana Pyruvate Kinase (LmPK) | Potency, µM (doses to about 57.5 µM), for the others: at the top dose activity change, negative = inhibition, actives largely listed as inhibitors | Q27686 | 0.37% of 290,000 active | AID 1721, 2009 | purified LmPK, Kinase-Glo ATP luminescence, 1 h; note: potency is the fitted concentration of half-maximal effect; % is set by controls: 0 for no effect and ±100 for the full control effect
Target sequence (Q27686 whole entry, looked up): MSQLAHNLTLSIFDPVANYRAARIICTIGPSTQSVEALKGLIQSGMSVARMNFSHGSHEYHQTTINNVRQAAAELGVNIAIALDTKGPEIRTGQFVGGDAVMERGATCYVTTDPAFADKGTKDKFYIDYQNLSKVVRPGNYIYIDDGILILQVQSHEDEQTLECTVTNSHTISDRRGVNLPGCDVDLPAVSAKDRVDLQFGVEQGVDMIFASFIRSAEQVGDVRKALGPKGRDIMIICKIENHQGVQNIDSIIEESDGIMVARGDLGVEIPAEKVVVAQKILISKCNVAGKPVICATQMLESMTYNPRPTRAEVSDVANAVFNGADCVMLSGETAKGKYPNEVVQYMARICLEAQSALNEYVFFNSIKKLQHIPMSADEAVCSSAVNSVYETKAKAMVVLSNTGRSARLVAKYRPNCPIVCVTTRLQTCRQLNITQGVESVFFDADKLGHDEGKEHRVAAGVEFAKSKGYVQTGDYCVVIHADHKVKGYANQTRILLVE
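Purified LmPK (0.1 nM) converted ADP (0.1 mM) to ATP with PEP (0.5 mM) in imidazole buffer pH 7.2 with KCl and MgCl2, 1 h at room temperature. ATP was read by Kinase-Glo luminescence; data normalized to uninhibited and no-enzyme controls.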
An asterisk follows results filed as active; ? = inconclusive; / = no result given; [ ] = remark or other dose. Unless noted, calls come from the whole dose curve; as a rule, active = well fitted curve in the direction sought with a large enough effect; inconclusive = small, poorly fitted or top-dose-only effect, or another doubt; inactive = no such curve, though single readings can be large; an effect the other way counts as inactive or inconclusive.

SMILES | Tb PYK inh | Shiga toxin inh | SARS PLP yeast | NS1 function inh | CHX counter | LmPK inh
Cc1ccsc1/C=N\Nc1cn[nH]c(=O)c1Cl | -5% | 46 | 1% | / | 31* | 13%[11.5 µM]
Cc1ccc(C)c(CN2C(=O)c3ccccc3Sc3ccc(C(=O)NCc4ccc5c(c4)OCO5)cc32)c1 | -7% | -7 | / | / | -7 | /
Cc1cccc(-n2c(C)nc3cc(C(=O)NCCC4=CCCCC4)ccc32)c1 | -17% | / | / | / | / | /
CCOC(=O)c1sc(NC(=O)c2cccs2)cc1C | 1% | 141* | -2% | -69% | 32* | ?
Cc1ccccc1-c1csc(C(C)(O)c2cccnc2)n1 (configuration not stated) | -13% | / | / | / | / | /
O=C(N/C(=C\c1ccco1)C(=O)N1CCCC1)c1ccccc1 | -3% | 3 | 1% | 4% | -4 | -2%
Cc1nc(N2N=C(c3ccc(Cl)cc3)CC2c2ccco2)sc1C(=O)N(C)C (configuration not stated) | -4% | 30 | 2% | / | 27* | -1%
CN(C)CCCNc1nc2cc(-c3ccn[nH]3)sc2c(=O)n1C | 1% | / | / | / | / | /
CCc1cccc(NC(=O)Cn2c(=O)n(CCC(=O)NCc3ccccc3Cl)c(=O)c3sccc32)c1 | 5% | / | / | / | / | /
O=C(CSc1ccccn1)Nc1nc2ccc(Br)cc2s1 | -1% | 38 | -13% | -5% | 25* | 3%
Cc1cccc(/C=c2\s/c(=C\C(=O)C(C)(C)C)[nH]c2=O)c1 | -5% | 41 | -23% | -76% | 23* | 4%
Cc1ccc(-n2ncc(C(=O)N3CCN(c4cccc(C)c4C)CC3)c2C2CCNCC2)c(C)c1 | -7% | / | / | / | / | /
Cc1ccc2nc(-c3ccccc3)c(Cc3ccsc3)n2c1 | 7% | / | / | / | / | /
COc1ccc(-c2[nH]c3ccccc3c2SCCNC(=O)c2ccc(S(=O)(=O)N(C)C)cc2)cc1 | -3% | / | / | / | / | /
CC[C@H](C)[C@H](NC(=O)[C@@H]1CCCN1C(=O)[C@H](Cc1cnc[nH]1)NC(=O)[C@@H](NC(=O)[C@H](Cc1ccc(O)cc1)NC(=O)[C@@H](NC(=O)[C@H](CCCN=C(N)N)NC(=O)CNC)C(C)C)[C@@H](C)CC)C(=O)O | / | -5 | / | / | -11 | /
Nc1c(Cl)ncnc1N/N=C/c1ccnc2ccccc12 | -1% | 20 | -8% | 29% | 10 | -4%
O=C(N/N=C/c1c(O)n(C2CCCCC2)c(=S)[nH]c1=O)c1ccccc1O | -2% | 11 | 25% | 5% | 15 | 10%
COc1ccc(C2NC(=S)NC(C)=C2C(=O)Nc2ccccn2)cc1 (configuration not stated) | 2% | 34* | 0% | 4% | 36* | -2%
O=C(NN=C1C2CC3CC1CC(Cl)(C3)C2)c1ccccn1 | 1% | 43 | -1% | / | 14* | 1%
CN(C)CCN(C(=O)c1ccc(S(=O)(=O)N(C)c2ccccc2)cc1)c1nc2cc3c(cc2s1)OCCO3 | 1% | 61* | 0% | 7% | 22* | 5%
S=C(Nc1cccc2ccccc12)N1CCN(c2ncccn2)CC1 | 4% | 44 | 8% | -2% | 24* | 3%
COc1ccc(N2CCN(CCNC(=O)Nc3ccc(C)c(Cl)c3)CC2)cc1 | 3% | -6 | -2% | -5% | -5 | -1%
COC(=O)CCCc1nc2ccccc2s1 | 0% | 33* | 3% | 4% | 25 | -6%
Clc1cccc(-c2cc3nc4c(c(N5CCOCC5)n3n2)CCCC4)c1 | 0% | 46 | -21% | -68% | 22* | 1%
O=c1c2c([N+](=O)[O-])cc([N+](=O)[O-])cc2sn1-c1ccc(Br)cc1 | 4µM* | -7 | -108% | -5% | 1 | 1%
SMILES | Tb PYK inh | Shiga toxin inh | SARS PLP yeast | NS1 function inh | CHX counter | LmPK inh
COc1cccc(NC(=O)CNC(=O)c2ccc(OC)c(OC)c2)c1 | -2% | 16 | 1% | -1% | -1 | 2%
CSc1ccc(/C=C/C(=O)c2ccc(O)cc2)cc1 | 1% | 91* | -48% | -60% | 44* | -17%
Cc1ccc(C2C(=O)c3ccccc3C2=O)cc1 | 1% | 11 | 1% | 0% | 19* | -7%
c1ccc(-c2nnc(CN3CCC4(CC3)OCCO4)o2)cc1 | -1% | 37 | 1% | 1% | 13 | -11%
Cc1cccc(NC(=S)N/N=C/c2c[nH]c3ccccc23)c1 | -4% | 40* | -89% | 2% | 14* | 3%
CN(CC12CC3CC(CC(C3)C1)C2)C(=O)c1ccco1 | 2% | / | / | / | / | /
